Data reported in PubChem BioAssay (NCATS).
Inconclusive results are not listed. Unmarked numbers belong to inactive results. Calls of active or inactive are those of the source. Calls follow the shape of the dose curve; as a rule, active = well fitted curve in the direction sought with a large enough effect; inconclusive = small, poorly fitted or top-dose-only effect, or another doubt; inactive = no such curve, though single readings can be large; an effect the other way counts as inactive or inconclusive.

Columns and labels:
[1] = Quantitative High-Throughput drug screen in 47 multiple myeloma cell lines against the NCATS MIPE library collection: KMS20_JCRB cell viability assay (AID 1918973); also: nearly all actives have a fitted effect of over 45% in size
Outline: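 CellTiter-Glo ATP luminescence gave viability after 48 h compound treatment at 37C of 500 multiple myeloma cells per well. Normalisation used DMSO-only wells as 100% and media-only wells as 0% viability; primary qHTS of approved and investigational drugs.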

[2] = Quantitative High-Throughput drug screen in 47 multiple myeloma cell lines against the NCATS MIPE library collection: KMS26_JCRB cell viability assay (AID 1918975); also: nearly all actives have a fitted effect of over 45% in size
Outline: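 qHTS of the MIPE 4.0 collection: 500 myeloma cells/well, 48 h drug exposure at 37C in 5% CO2, then CellTiter-Glo for 5 min at room temperature before luminescence reading.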

[3] = Quantitative High-Throughput drug screen in 47 multiple myeloma cell lines against the NCATS MIPE library collection: MMM1_PLB cell viability assay (AID 1918976); also: nearly all actives have a fitted effect of over 35% in size
Outline: (§1)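 Viability after 48 h drug exposure was measured as ATP-dependent luminescence. Cells, 500 per well, sat at 37 °C under 5% CO2; DMSO wells set 100%, media-only wells 0%.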

[4] = Quantitative High-Throughput drug screen in 47 multiple myeloma cell lines against the NCATS MIPE library collection: MOLP8_DSMZ cell viability assay (AID 1918977); also: nearly all actives have a fitted effect of over 45% in size
Outline: as §1

[5] = Quantitative High-Throughput drug screen in 47 multiple myeloma cell lines against the NCATS MIPE library collection: NCIH929_DSMZ cell viability assay (AID 1918978); also: nearly all actives have a fitted effect of over 35% in size
Outline: as §1

[6] = Quantitative High-Throughput drug screen in 47 multiple myeloma cell lines against the NCATS MIPE library collection: OCIMY1_PLB cell viability assay (AID 1918979); also: nearly all actives have a fitted effect of over 35% in size; as to viability: series mostly up to about 46 µM
Outline: as §1

[7] = Quantitative High-Throughput drug screen in 47 multiple myeloma cell lines against the NCATS MIPE library collection: MM1R_ATCC cell viability assay (AID 1918981); also: nearly all actives have a fitted effect of over 35% in size
Outline: as §1

[8] = Quantitative High-Throughput drug screen in 47 multiple myeloma cell lines against the NCATS MIPE library collection: LP1_DSMZ cell viability assay (AID 1918982); also: nearly all actives have a fitted effect of over 35% in size
Outline: as §1

[9] = Quantitative High-Throughput drug screen in 47 multiple myeloma cell lines against the NCATS MIPE library collection: L363_DSMZ cell viability assay (AID 1918984); also: nearly all actives have a fitted effect of over 40% in size
Outline: as §1

[10] = Quantitative High-Throughput drug screen in 47 multiple myeloma cell lines against the NCATS MIPE library collection: KMS34_JCRB cell viability assay (AID 1918985); also: nearly all actives have a fitted effect of over 40% in size
Outline: as §1

[11] = Quantitative High-Throughput drug screen in 47 multiple myeloma cell lines against the NCATS MIPE library collection: OCIMY7_PLB cell viability assay (AID 1918987); also: nearly all actives have a fitted effect of over 65% in size
Outline: as §1

[12] = Quantitative High-Throughput drug screen in 47 multiple myeloma cell lines against the NCATS MIPE library collection: OCIMY5_PLB cell viability assay (AID 1918988); also: nearly all actives have a fitted effect of over 65% in size
Outline: as §1

[13] = Quantitative High-Throughput drug screen in 47 multiple myeloma cell lines against the NCATS MIPE library collection: OPM1_PLB cell viability assay (AID 1918989); also: nearly all actives have a fitted effect of over 40% in size
Outline: as §1

[14] = Quantitative High-Throughput drug screen in 47 multiple myeloma cell lines against the NCATS MIPE library collection: SKMM1_PLB cell viability assay (AID 1919863); settings: SKMM1 myeloma viability, CellTiter-Glo ATP, 48 h; viability: hits give low values; also: nearly all actives have a fitted effect of over 35% in size; as to viability: series mostly up to about 46 µM
Outline: as §1

[15] = Quantitative High-Throughput drug screen in 47 multiple myeloma cell lines against the NCATS MIPE library collection: U266_ATCC cell viability assay (AID 1919864); also: nearly all actives have a fitted effect of over 35% in size
Outline: as §1

[16] = Quantitative High-Throughput drug screen in 47 multiple myeloma cell lines against the NCATS MIPE library collection: XG6_PLB cell viability assay (AID 1919865); also: nearly all actives have a fitted effect of over 40% in size
Outline: as §1

[17] = Quantitative High-Throughput drug screen in 47 multiple myeloma cell lines against the NCATS MIPE library collection: XG1_PLB cell viability assay (AID 1919866); also: nearly all actives have a fitted effect of over 35% in size
Outline: as §1

[18] = Quantitative High-Throughput drug screen in 47 multiple myeloma cell lines against the NCATS MIPE library collection: MM1S_ATCC cell viability assay (AID 1918980); also: nearly all actives have a fitted effect of over 45% in size
Outline: as §1

[19] = Quantitative High-Throughput drug screen in 47 multiple myeloma cell lines against the NCATS MIPE library collection: KMS28PE_JCRB cell viability assay (AID 1918983); also: nearly all actives have a fitted effect of over 35% in size
Outline: as §1
Potency is read from the fitted curve at half-maximal effect.

Structure (SMILES)	Potency [1]	Potency [2]	Potency [3]	Potency [4]	Potency [5]	Potency [6]	Potency [7]	Potency [8]	Potency [9]	Potency [10]	Potency [11]	Potency [12]	Potency [13]	Potency [14]	Potency [15]	Potency [16]	Potency [17]	Potency [18]	Potency [19]	viability [14] [%]
O=C(Nc1cn[nH]c1-c1nc2ccc(CN3CCOCC3)cc2[nH]1)NC1CC1	2960 nM (active)	4690 nM (active)	5900 nM (active)	2640 nM (active)	1180 nM (active)	10500 nM (active)	2960 nM (active)	4690 nM (active)	2640 nM (active)	418 nM (active)	332 nM (active)	4180 nM (active)	1660 nM (active)	10500 nM (active)	2350 nM (active)	743 nM (active)	148 nM (active)			
CC(C)c1ccccc1Cc1cc(C(=O)Nc2ccc(S(=O)(=O)c3ccccc3C(C)(C)C)cc2)c(O)c(O)c1O	9350 nM (active)	9350 nM (active)	18700 nM (active)	13200 nM (active)	7430 nM (active)	23500 nM (active)	10500 nM (active)		inactive		4690 nM (active)	4690 nM (active)	9350 nM (active)	13200 nM (active)	13200 nM (active)	7430 nM (active)	3720 nM (active)	11800 nM (active)		
CN1CCN(c2cc(C(=O)Nc3ccc4c(c3)-c3c(c(C(N)=O)nn3-c3ccc(F)cc3)CC4)c(Cl)cn2)CC1	2960 nM (active)	10500 nM (active)		26400 nM (active)	743 nM (active)	26400 nM (active)	20900 nM (active)	23500 nM (active)	4180 nM (active)		187 nM (active)	2960 nM (active)	9350 nM (active)	26400 nM (active)	2960 nM (active)		3320 nM (active)	3320 nM (active)	23500 nM (active)	
CC(C)c1cc(-c2n[nH]c(=O)n2-c2ccc3c(ccn3C)c2)c(O)cc1O	29.6 nM (active)	37.2 nM (active)	74.3 nM (active)			46.9 nM (active)			11.8 nM (active)	26.4 nM (active)	11.8 nM (active)		29.6 nM (active)	74.3 nM (active)	37.2 nM (active)	59 nM (active)	29.6 nM (active)	59 nM (active)	13.2 nM (active)	
CC1(C)CC(=O)c2c(C(F)(F)F)nn(-c3ccc(C(N)=O)c(NC4CCC(OC(=O)CN)CC4)c3)c2C1 (configuration not stated)	148 nM (active)	187 nM (active)	418 nM (active)	148 nM (active)		469 nM (active)	209 nM (active)		83.3 nM (active)	166 nM (active)	83.3 nM (active)	187 nM (active)	166 nM (active)	264 nM (active)	166 nM (active)	296 nM (active)	83.3 nM (active)	209 nM (active)		
CNC(=O)c1c(F)cccc1Nc1nc(Nc2cc3c(cc2OC)CCN3C(=O)CN(C)C)nc2[nH]ccc12	118 nM (active)	264 nM (active)	46.9 nM (active)	7430 nM (active)		372 nM (active)	93.5 nM (active)	16600 nM (active)	inactive	8330 nM (active)	105 nM (active)	1660 nM (active)	7430 nM (active)	10500 nM (active)	3320 nM (active)	2350 nM (active)	2350 nM (active)		132 nM (active)	
COCCn1c2c([n+](Cc3cnccn3)c1C)C(=O)c1ccccc1C2=O	23.5 nM (active)	14.8 nM (active)	16.6 nM (active)	23.5 nM (active)		26.4 nM (active)	4.2 nM (active)	13.2 nM (active)		5.3 nM (active)	296 nM (active)	7.4 nM (active)	29.6 nM (active)	37.2 nM (active)	5.9 nM (active)	20.9 nM (active)	7.4 nM (active)	3.7 nM (active)	26.4 nM (active)	
Cc1cc(Nc2nc(N[C@@H](C)c3ccc(F)cc3)c(C#N)cc2F)n[nH]1	5260 nM (active)	8330 nM (active)	6620 nM (active)		13200 nM (active)					833 nM (active)	418 nM (active)	4180 nM (active)	1320 nM (active)	1050 nM (active)	16600 nM (active)	1050 nM (active)	235 nM (active)	20900 nM (active)	935 nM (active)	
Cn1c(=O)n(-c2ccc(C(C)(C)C#N)cc2)c2c3cc(-c4cnc5ccccc5c4)ccc3ncc21	372 nM (active)	209 nM (active)	209 nM (active)	16.6 nM (active)		66.2 nM (active)	118 nM (active)			13.2 nM (active)	1480 nM (active)	743 nM (active)		33.2 nM (active)	4180 nM (active)			296 nM (active)	52.6 nM (active)	
Cc1cccc(C=NNc2cc(N3CCOCC3)nc(OCCc3ccccn3)n2)c1	6620 nM (active)	118 nM (active)	16600 nM (active)		14800 nM (active)		6620 nM (active)	11800 nM (active)	235 nM (active)			23500 nM (active)	4180 nM (active)	16600 nM (active)	6620 nM (active)	16600 nM (active)	23500 nM (active)			
COC(=O)C1=C(C)NC(C)=C(C(=O)OCCN2CCN(C(c3ccccc3)c3ccccc3)CC2)C1c1cccc([N+](=O)[O-])c1 (configuration not stated)	inactive	inactive	inactive			inactive	inactive		inactive		inactive		inactive		inactive	2640 nM (active)	inactive		inactive	126
COc1cc2c(Oc3ccc(-c4cnc(Nc5ccc(F)cc5)n(C)c4=O)cc3F)ccnc2cc1OCCCN1CCOCC1	2960 nM (active)	18700 nM (active)	4690 nM (active)	18700 nM (active)		11800 nM (active)		11800 nM (active)	833 nM (active)	18700 nM (active)	7430 nM (active)	14800 nM (active)	6620 nM (active)	29600 nM (active)	20900 nM (active)	3320 nM (active)	7430 nM (active)	9350 nM (active)	11800 nM (active)	
CC(C)C[C@H](NC(=O)CNC(=O)c1cc(Cl)ccc1Cl)B(O)O	132 nM (active)	118 nM (active)	9350 nM (active)		37.2 nM (active)	66.2 nM (active)		132 nM (active)	132 nM (active)	59 nM (active)	41.8 nM (active)	37.2 nM (active)	46.9 nM (active)	296 nM (active)	83.3 nM (active)	37.2 nM (active)	46.9 nM (active)	41.8 nM (active)	83.3 nM (active)	
COc1cc2c(Oc3ccc(NC(=O)C4(C(=O)Nc5ccc(F)cc5)CC4)cc3F)ccnc2cc1OCCCN1CCOCC1	1870 nM (active)	16600 nM (active)	18700 nM (active)		2960 nM (active)	14800 nM (active)	4180 nM (active)	16600 nM (active)	2960 nM (active)	10500 nM (active)	264 nM (active)	5900 nM (active)	4180 nM (active)	20900 nM (active)	20900 nM (active)	5260 nM (active)	9350 nM (active)	16600 nM (active)	4180 nM (active)	
CCN1CCN(CC(=O)Nc2ccc(-c3cccc4c(=O)cc(N5CCOCC5)oc34)c3sc4ccccc4c23)CC1	1180 nM (active)	1320 nM (active)	2350 nM (active)	526 nM (active)		5900 nM (active)	1480 nM (active)	1480 nM (active)	33.2 nM (active)	2090 nM (active)	46.9 nM (active)	1050 nM (active)	264 nM (active)	7430 nM (active)	18700 nM (active)	2350 nM (active)	935 nM (active)		5260 nM (active)	
CC1(O)CC(c2nc(-c3ccc4ccc(-c5ccccc5)nc4c3)c3c(N)nccn23)C1 (configuration not stated)	1180 nM (active)	833 nM (active)	209 nM (active)		187 nM (active)		187 nM (active)	235 nM (active)	662 nM (active)	590 nM (active)	209 nM (active)	235 nM (active)	18700 nM (active)			5260 nM (active)	5900 nM (active)	132 nM (active)	264 nM (active)	
Cc1cn2c(-c3cn[nH]c3)cnc2c(Nc2ccc(C(=O)N3CCNCC3)cc2F)n1	18700 nM (active)	16600 nM (active)	14800 nM (active)		8330 nM (active)		20900 nM (active)				10500 nM (active)	20900 nM (active)	18700 nM (active)	18700 nM (active)	13200 nM (active)	2960 nM (active)	3720 nM (active)		18700 nM (active)	
CCOc1ccccc1OCCNC(C)Cc1ccc(OC)c(S(N)(=O)=O)c1 (configuration not stated)	inactive	inactive		inactive	inactive	inactive			inactive	inactive	inactive	inactive	inactive		inactive	inactive	inactive	inactive		
